The record followed here is PubChem BioAssay (NCATS).

Results filed as inconclusive are left out. A call without a number means that no potency is given here. Calls of active or inactive are those of the source. The call rests on the fitted dose curve.

The nature of one assay: Primary qHTS for Huh7 cytotoxicity: counterscreen for inhibitors of MERS-S pseudotyped particle cell entry (AID 1479147). The following applies: cell viability read-out; series mostly up to 57.1 µM.
As for `CCOC(=O)/C=C(C)/C=C/C=C(C)/C=C/c1c(C)cc(OC)c(C)c1C`, the Potency entry is “inactive”.
Take `COC(=O)N/N=C/c1c[n+]([O-])c2ccccc2[n+]1[O-]`: the Potency result is “inactive”.
As for `O=C(O)[C@H](O)c1ccccc1`, the Potency entry is “inactive”.
On to `NC(N)=NCCN1CCCCCCC1`, for which the outcome is “inactive [at 0.573 µM]”.
As for `CC(CSC(=O)c1ccccc1)C(=O)N1C[C@@H](Sc2ccccc2)C[C@H]1C(=O)O` (stereo partly specified), the Potency result is “inactive”.
Same read-out and setting: as for `Cn1nnc2c(C(N)=O)ncn2c1=O`, the entry is “inactive”; as for `CC[N+](C)(CC)CCOC(=O)C1c2ccccc2Oc2ccccc21`, “inactive”.
Regarding `C[C@@H]1O[C@@H](OC[C@H]2O[C@@H](Oc3c(-c4ccc(O)c(O)c4)oc4cc(O)cc(O)c4c3=O)[C@H](O)[C@@H](O)[C@@H]2O)[C@H](O)[C@H](O)[C@H]1O`, the Potency entry was “inactive”.
The same measure, in the same setting: then `CC(C)(Oc1ccc(C2CC2(Cl)Cl)cc1)C(=O)O` (stereo unspecified), with “inactive”; and `CC(=O)CC(c1ccc([N+](=O)[O-])cc1)c1c(O)c2ccccc2oc1=O` (stereo unspecified), with “inactive”; and `CC(C)Cn1cnc2c(N)nc3ccccc3c21`, with “inactive”.
Still for that read-out and setting: as for `CC(=O)CC(c1ccccc1)c1c(O)c2ccccc2oc1=O` (stereo unspecified), the entry is “inactive”.
In the case of `O=P(O)(O)C(Sc1ccc(Cl)cc1)P(=O)(O)O`, the outcome is “inactive [at 0.573 µM]”.
Consider `CC(C)Cc1ccc(C(C)C(=O)O)cc1` (stereo unspecified), for which the Potency entry was “inactive”.
With `CCCCC(O)/C=C(C)/C=C/C=C/C(=O)N1CCCC1=O` (stereo unspecified), the Potency entry was “inactive”.
On to `C[C@H]1C[C@@H]2[C@H]([C@@H](O)C[C@@]3(C)[C@H]2CC[C@]3(O)C(=O)CO)[C@@]2(C)C=CC(=O)C=C12`, for which the Potency result was “inactive”.
Same read-out and setting: as for `CCOc1cc(CC(=O)N[C@@H](CC(C)C)c2ccccc2N2CCCCC2)ccc1C(=O)O`, the entry is “inactive”; as for `CO[C@@]1(NC(=O)CSC[C@@H](N)C(=O)O)C(=O)N2C(C(=O)O)=C(CSc3nnnn3C)CS[C@@H]21`, “inactive”.
On the same count and under the same terms, as for `CNC(=O)c1c(I)c(NC(C)=O)c(I)c(C(=O)O)c1I`, the entry is “inactive”; as for `CCn1nc(C(=O)O)c(=O)c2cc3c(cc21)OCO3`, “inactive”; as for `CCCC(=O)O[C@]1(C(=O)COC(=O)CC)CC[C@H]2[C@@H]3CCC4=CC(=O)CC[C@]4(C)[C@H]3[C@@H](O)C[C@@]21C`, “inactive”.
On the same count and under the same terms, as for `c1ccc(-c2nc[nH]c2-c2ccccc2)cc1`, the entry is “inactive”.
Turning to `CCCCCCCCCCCCCCCC(=O)OC(C)C`, the Potency result was “inactive”.
On the same count and under the same terms, as for `CC(=O)OCC(=O)[C@@]1(OC(C)=O)[C@@H](C)C[C@H]2[C@@H]3C[C@H](F)C4=CC(=O)C=C[C@]4(C)[C@@]3(F)[C@@H](O)C[C@@]21C`, the entry is “inactive”.
As to `NS(=O)(=O)c1cc(C2(O)NC(=O)c3ccccc32)ccc1Cl` (stereo unspecified), the Potency entry is “inactive”.
Still for that read-out and setting: then `C/C(=C(\CCO)SS/C(CCO)=C(\C)N(C=O)Cc1cnc(C)nc1N)N(C=O)Cc1cnc(C)nc1N`, with “inactive”.
Same read-out and setting: as for `C[C@]12C=CC(=O)C=C1[C@@H](F)C[C@@H]1[C@@H]2[C@@H](O)C[C@@]2(C)[C@H]1CC[C@]2(O)C(=O)CO`, the entry is “inactive”; as for `COc1ccc2cccc(CCNC(C)=O)c2c1`, “inactive”.
For the compound `Cc1c(F)c(N2CCNC(C)C2)cc2c1c(=O)c(C(=O)O)cn2C1CC1` (stereo unspecified), the Potency entry is “inactive”.
For the compound `C[C@@H]1[C@H](O)[C@@H](C)/C=C/C=C\C=C\C=C\C=C\C=C\C=C\[C@H](O[C@@H]2O[C@H](C)[C@@H](O)[C@H](N)[C@@H]2O)C[C@@H]2O[C@](O)(C[C@@H](O)C[C@@H](O)[C@H](O)CC[C@@H](O)C[C@@H](O)CC(=O)O[C@H]1C)C[C@H](O)[C@H]2C(=O)O` (stereo in doubt), the Potency entry is “inactive”.
On to `CN(C)CCOC(=O)C(c1ccccc1)C1(O)CCCC1` (stereo unspecified), for which the Potency entry was “inactive”.
Same read-out and setting: then `O=C(O)CCCCCCCC(=O)O`, with “inactive”.
For `CC(=O)OC(C)C[N+](C)(C)C` (stereo unspecified), the Potency result was “inactive”.
Same read-out and setting: as for `CCc1cccc(CC)c1NC(=O)CN(CC(=O)O)CC(=O)O`, the entry is “inactive”; as for `CC(C(=O)O)c1ccc(/C=C2\CCCCC2=O)cc1` (stereo unspecified), “inactive”; as for `CN1C(C(=O)Nc2ccccn2)=C(O)c2ccccc2S1(=O)=O`, “inactive”.
Same read-out and setting: then `NCCCCCC(=O)O`, with “inactive”.
Still for that read-out and setting: as for `OC[C@H]1O[C@@H](Oc2ccc(O)cc2)[C@H](O)[C@@H](O)[C@@H]1O`, the entry is “inactive”.

A further assay in a line: Primary qHTS for inhibitors of MERS-S pseudo-typed particle cell entry (AID 1479149). Further: nearly all actives have a fitted effect of over 60% in size. The following applies: MERS-S pseudotyped particle entry, luciferase; series mostly up to 57.1 µM.
As for `CCOC(=O)/C=C(C)/C=C/C=C(C)/C=C/c1c(C)cc(OC)c(C)c1C`, the Potency entry was “inactive”.
`COC(=O)N/N=C/c1c[n+]([O-])c2ccccc2[n+]1[O-]`: the Potency result is “inactive”.
The same measure, in the same setting: then `O=C(O)[C@H](O)c1ccccc1`, with “inactive”.
Take `NC(N)=NCCN1CCCCCCC1`: the outcome was “inactive [at 0.573 µM]”.
In the case of `CC(CSC(=O)c1ccccc1)C(=O)N1C[C@@H](Sc2ccccc2)C[C@H]1C(=O)O` (stereo partly specified), the Potency result was “inactive”.
Consider `Cn1nnc2c(C(N)=O)ncn2c1=O`, for which the Potency result is “inactive”.
Same read-out and setting: then `CC[N+](C)(CC)CCOC(=O)C1c2ccccc2Oc2ccccc21`, with “inactive”; and `C[C@@H]1O[C@@H](OC[C@H]2O[C@@H](Oc3c(-c4ccc(O)c(O)c4)oc4cc(O)cc(O)c4c3=O)[C@H](O)[C@@H](O)[C@@H]2O)[C@H](O)[C@H](O)[C@H]1O`, with “inactive”; and `CC(C)(Oc1ccc(C2CC2(Cl)Cl)cc1)C(=O)O` (stereo unspecified), with “inactive”.
On the same count and under the same terms, then `CC(=O)CC(c1ccc([N+](=O)[O-])cc1)c1c(O)c2ccccc2oc1=O` (stereo unspecified), with “inactive”.
Still for that read-out and setting: then `CC(C)Cn1cnc2c(N)nc3ccccc3c21`, with “inactive”.
Consider `CC(=O)CC(c1ccccc1)c1c(O)c2ccccc2oc1=O` (stereo unspecified), for which the Potency entry is “inactive”.
With `O=P(O)(O)C(Sc1ccc(Cl)cc1)P(=O)(O)O`, the outcome was “inactive [at 0.573 µM]”.
In the case of `CC(C)Cc1ccc(C(C)C(=O)O)cc1` (stereo unspecified), the Potency result was “inactive”.
With `CCCCC(O)/C=C(C)/C=C/C=C/C(=O)N1CCCC1=O` (stereo unspecified), the Potency entry is “inactive”.
Still for that read-out and setting: then `C[C@H]1C[C@@H]2[C@H]([C@@H](O)C[C@@]3(C)[C@H]2CC[C@]3(O)C(=O)CO)[C@@]2(C)C=CC(=O)C=C12`, with “inactive”.
On the same count and under the same terms, as for `CCOc1cc(CC(=O)N[C@@H](CC(C)C)c2ccccc2N2CCCCC2)ccc1C(=O)O`, the entry is “inactive”.
The same measure, in the same setting: as for `CO[C@@]1(NC(=O)CSC[C@@H](N)C(=O)O)C(=O)N2C(C(=O)O)=C(CSc3nnnn3C)CS[C@@H]21`, the entry is “inactive”.
For `CNC(=O)c1c(I)c(NC(C)=O)c(I)c(C(=O)O)c1I`, the Potency entry is “inactive”.
Take `CCn1nc(C(=O)O)c(=O)c2cc3c(cc21)OCO3`: the Potency result is “inactive”.
The same measure, in the same setting: as for `CCCC(=O)O[C@]1(C(=O)COC(=O)CC)CC[C@H]2[C@@H]3CCC4=CC(=O)CC[C@]4(C)[C@H]3[C@@H](O)C[C@@]21C`, the entry is “inactive”; as for `c1ccc(-c2nc[nH]c2-c2ccccc2)cc1`, “inactive”; as for `CCCCCCCCCCCCCCCC(=O)OC(C)C`, “inactive”.
Still for that read-out and setting: as for `CC(=O)OCC(=O)[C@@]1(OC(C)=O)[C@@H](C)C[C@H]2[C@@H]3C[C@H](F)C4=CC(=O)C=C[C@]4(C)[C@@]3(F)[C@@H](O)C[C@@]21C`, the entry is “inactive”; as for `NS(=O)(=O)c1cc(C2(O)NC(=O)c3ccccc32)ccc1Cl` (stereo unspecified), “inactive”; as for `C/C(=C(\CCO)SS/C(CCO)=C(\C)N(C=O)Cc1cnc(C)nc1N)N(C=O)Cc1cnc(C)nc1N`, “inactive”.
The same measure, in the same setting: as for `C[C@]12C=CC(=O)C=C1[C@@H](F)C[C@@H]1[C@@H]2[C@@H](O)C[C@@]2(C)[C@H]1CC[C@]2(O)C(=O)CO`, the entry is “inactive”.
As to `COc1ccc2cccc(CCNC(C)=O)c2c1`, the Potency result was “inactive”.
Same read-out and setting: then `Cc1c(F)c(N2CCNC(C)C2)cc2c1c(=O)c(C(=O)O)cn2C1CC1` (stereo unspecified), with “inactive”; and `C[C@@H]1[C@H](O)[C@@H](C)/C=C/C=C\C=C\C=C\C=C\C=C\C=C\[C@H](O[C@@H]2O[C@H](C)[C@@H](O)[C@H](N)[C@@H]2O)C[C@@H]2O[C@](O)(C[C@@H](O)C[C@@H](O)[C@H](O)CC[C@@H](O)C[C@@H](O)CC(=O)O[C@H]1C)C[C@H](O)[C@H]2C(=O)O` (stereo in doubt), with “inactive”; and `CN(C)CCOC(=O)C(c1ccccc1)C1(O)CCCC1` (stereo unspecified), with “inactive”.
`O=C(O)CCCCCCCC(=O)O`: the Potency entry was “inactive”.
Same read-out and setting: then `CC(=O)OC(C)C[N+](C)(C)C` (stereo unspecified), with “inactive”.
On the same count and under the same terms, as for `CCc1cccc(CC)c1NC(=O)CN(CC(=O)O)CC(=O)O`, the entry is “inactive”; as for `CC(C(=O)O)c1ccc(/C=C2\CCCCC2=O)cc1` (stereo unspecified), “inactive”; as for `CN1C(C(=O)Nc2ccccn2)=C(O)c2ccccc2S1(=O)=O`, “inactive”.
Take `NCCCCCC(=O)O`: the Potency entry was “inactive”.
Same read-out and setting: as for `OC[C@H]1O[C@@H](Oc2ccc(O)cc2)[C@H](O)[C@@H](O)[C@@H]1O`, the entry is “inactive”.
